The structures appear in SMILES notation. The whole screen tested about 310,000 compounds, of which about 14,000 (4.5%) showed an effect of 50% or more. Effects have a minus sign here. The sample as a whole holds a higher share of strong results than the screen did.
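Further: peak tail current of the secondary pulse compared with the same well before compound.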

The target of this test is human ether-à-go-go-related gene (hERG) potassium channel (human, UniProt Q12809). The experiment in a line: primary screen, population patch clamp on CHO cells stably expressing hERG; higher = less effect of the substance.
Sequence of human ether-à-go-go-related gene (hERG) potassium channel (Q12809 whole entry, looked up): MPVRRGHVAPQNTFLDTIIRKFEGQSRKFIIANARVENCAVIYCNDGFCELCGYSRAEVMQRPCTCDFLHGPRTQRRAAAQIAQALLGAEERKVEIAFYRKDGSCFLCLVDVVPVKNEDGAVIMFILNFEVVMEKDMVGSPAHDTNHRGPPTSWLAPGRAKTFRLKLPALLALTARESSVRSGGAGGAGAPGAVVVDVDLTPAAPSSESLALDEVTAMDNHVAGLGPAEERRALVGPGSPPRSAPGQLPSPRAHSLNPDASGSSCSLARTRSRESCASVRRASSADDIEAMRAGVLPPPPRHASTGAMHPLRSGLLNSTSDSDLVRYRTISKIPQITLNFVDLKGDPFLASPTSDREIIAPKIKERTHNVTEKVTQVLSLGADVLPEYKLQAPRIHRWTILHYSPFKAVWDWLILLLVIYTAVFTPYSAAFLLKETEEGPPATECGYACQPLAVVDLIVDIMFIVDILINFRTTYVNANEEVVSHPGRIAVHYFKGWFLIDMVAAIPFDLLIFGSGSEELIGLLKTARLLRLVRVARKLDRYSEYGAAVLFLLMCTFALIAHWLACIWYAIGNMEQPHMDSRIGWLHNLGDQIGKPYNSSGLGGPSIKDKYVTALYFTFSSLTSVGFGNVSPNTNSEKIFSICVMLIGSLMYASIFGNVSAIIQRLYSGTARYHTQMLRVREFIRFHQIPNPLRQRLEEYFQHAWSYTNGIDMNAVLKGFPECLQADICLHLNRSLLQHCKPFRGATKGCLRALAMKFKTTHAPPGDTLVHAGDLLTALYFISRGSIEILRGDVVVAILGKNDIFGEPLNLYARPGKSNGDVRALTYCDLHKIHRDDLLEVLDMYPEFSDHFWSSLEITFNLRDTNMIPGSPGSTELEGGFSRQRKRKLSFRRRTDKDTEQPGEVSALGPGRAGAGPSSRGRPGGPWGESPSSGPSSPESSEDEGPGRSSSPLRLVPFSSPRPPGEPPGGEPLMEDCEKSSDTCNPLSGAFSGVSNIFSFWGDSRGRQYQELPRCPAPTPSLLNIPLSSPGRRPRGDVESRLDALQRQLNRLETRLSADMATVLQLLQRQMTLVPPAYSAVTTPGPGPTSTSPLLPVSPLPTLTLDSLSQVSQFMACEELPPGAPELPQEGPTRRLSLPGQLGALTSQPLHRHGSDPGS
Take `O=C(NC1CCCCC1)c1ccc(S(=O)(=O)NCc2cccnc2)cc1`: the “hERG current change (%, negative = inhibition) at 10uM” value is given as 5.88%. In the case of `Cc1cc(C)n2cc(CSc3ccccn3)nc2n1`, the “hERG current change (%, negative = inhibition) at 10uM” value is on record as 13.6%.

Take `O=C(NC1CCCCC1)N1CCN(c2ccc(Cl)cc2)CC1`: the “hERG current change (%, negative = inhibition) at 10uM” value is recorded as -27.8%. In the case of `CC(C)(C)NS(=O)(=O)c1ccc(OCC(=O)NCCC2=CCCCC2)cc1`, the “hERG current change (%, negative = inhibition) at 10uM” value is -14.1%.

For `N/C(=N\OC(=O)c1ccccc1Br)c1ccc([N+](=O)[O-])cc1`, the “hERG current change (%, negative = inhibition) at 10uM” value is recorded as -14.4%. Consider `CC(Cc1cccs1)NC(=O)Nc1ccccc1` (stereo not drawn), for which the “hERG current change (%, negative = inhibition) at 10uM” value was found to be 0.115%.

On to `c1cnc2ccc(C(c3nnnn3C3CCCCC3)N3CCCCC3)cc2c1` (stereo not drawn), for which the “hERG current change (%, negative = inhibition) at 10uM” value is on record as -15.6%.

For `O=C(NCC1CCC(C(=O)O)CC1)OCc1ccccc1` (stereo not drawn), the “hERG current change (%, negative = inhibition) at 10uM” value is listed as 3.13%.

Regarding `O=C(O)C1Cc2ccccc2N2CCCC12` (stereo not drawn), the “hERG current change (%, negative = inhibition) at 10uM” value was found to be 20%. Turning to `CCn1c(=O)c(C(=O)NCCc2ccccc2)c(O)c2ccccc21`, the “hERG current change (%, negative = inhibition) at 10uM” value was 19.7%. The same measure for `CCOc1ccc(C(=O)CCC(=O)N2CCN(S(=O)(=O)c3cccc(F)c3)CC2)cc1`: -30.7%. On to `COc1ccc(COC(=O)C2=C(C)NC(=O)NC2c2ccc(O)c(OC)c2)cc1` (stereo not drawn), for which the “hERG current change (%, negative = inhibition) at 10uM” value was -3.97%. In the case of `CN1CCN(C(=O)CCc2nc3ccccc3c(=O)[nH]2)CC1`, the “hERG current change (%, negative = inhibition) at 10uM” value was 21.9%. The same measure for `CCNC(=S)N(CCc1c(C)[nH]c2ccc(F)cc12)Cc1cccnc1`: -26.5%.

Take `CCCCNC(C(=O)Nc1ccc([N+](=O)[O-])cc1Br)c1ccccc1` (stereo not drawn): the “hERG current change (%, negative = inhibition) at 10uM” value is reported as 5.72%. The same measure for `COc1ccc(C(CNC(=O)c2ccc(Cl)c(S(=O)(=O)N3CCCC3)c2)N2CCCC2)cc1` (stereo not drawn): -57.6%; for `COc1ccc(OC)c(CN2CCN(C(=O)c3ccco3)CC2)c1.O=C(O)C(=O)O`: 0.201%.

Turning to `COc1cc(C(=O)Nc2ccc3c(c2)OCCO3)ccc1OC(F)F`, the “hERG current change (%, negative = inhibition) at 10uM” value is given as -5.02%. The result for `S=C1NCCc2ccccc2C1c1ccccc1` (stereo not drawn) reads -14.5%; that for `CN(C)CCNC(=O)CCn1nc(-c2ccc(Cl)cc2)ccc1=O`, -15.4%; that for `COc1ccccc1NC(=O)NNC(=O)C(C)Oc1ccc2ccccc2c1` (stereo not drawn), 9.36%. The result for `CCN(CC)C(=O)N1CCN(C)CC1.O=C(O)CC(O)(CC(=O)O)C(=O)O` reads 23.2%; that for `COc1cc(CC(C#N)(CO)c2nc3ccccc3[nH]2)ccc1OC(F)F` (stereo not drawn), -18.9%. For the compound `NC(=O)c1ccsc1NC(=O)CS(=O)(=O)c1ccc(Cl)cc1`, the “hERG current change (%, negative = inhibition) at 10uM” value is -75.7%. Regarding `O=C(N/N=C/c1cc([N+](=O)[O-])ccc1Cl)c1cc(-c2ccccc2)nc2ccccc12`, the “hERG current change (%, negative = inhibition) at 10uM” value is 7.64%.

Take `CCOc1ccc(S(=O)(=O)Nc2ccccn2)c2ccccc12`: the “hERG current change (%, negative = inhibition) at 10uM” value is 10.7%. Take `COC(=O)c1cc(N=CC2=C(O)CC(C)(C)CC2=O)cc(C(=O)OC)c1`: the “hERG current change (%, negative = inhibition) at 10uM” value was -16.3%. Regarding `Br.COC(=O)c1ccc(CN2CCSC2=N)cc1`, the “hERG current change (%, negative = inhibition) at 10uM” value was 6.85%. In the case of `CCOC(=O)c1sc2ncn(C(CC)C(=O)OCC)c(=O)c2c1C` (stereo not drawn), the “hERG current change (%, negative = inhibition) at 10uM” value is reported as 1.12%. On to `CCN(CC(=O)NCc1ccc(F)cc1)C(=O)CCNS(=O)(=O)c1cccc(C)c1`, for which the “hERG current change (%, negative = inhibition) at 10uM” value was -51.9%. For the compound `O=C(NC1CC2CCCC(C1)N2Cc1ccccc1)c1cccc(F)c1` (stereo not drawn), the “hERG current change (%, negative = inhibition) at 10uM” value is -56.8%. The same measure for `CS(=O)(=O)N(CC(=O)N1CCN(Cc2ccccc2)CC1)c1ccc(F)cc1`: -3.35%. The result for `O=C(Nc1ccccc1)/C(=C/c1ccc([N+](=O)[O-])cc1)NC(=O)c1ccccc1` reads 8.2%; that for `COc1cc2c(cc1OC)CN(c1ccc([N+](=O)[O-])cc1C#N)CC2`, -50%. Take `Cc1ccc(NC(=O)CN2CCCN(S(=O)(=O)c3ccc(Br)s3)CC2)cc1`: the “hERG current change (%, negative = inhibition) at 10uM” value is listed as -50.1%. The same measure for `CC(=O)c1ccc(NC(=O)c2cnn3c(C(F)F)cc(C4CC4)nc23)cc1`: 11.1%; for `O=C(CN1CCOCC1)Nc1ccc(Cl)cc1`: -1.12%. For the compound `N=c1c2c3c(sc2ncn1Cc1ccco1)CCCCC3`, the “hERG current change (%, negative = inhibition) at 10uM” value is on record as -62%. The same measure for `COc1ccc(OC)c(CN2CCN(c3ccccc3OC)CC2)c1`: -32.7%. Consider `COc1ccc(C(CCN2CCCC2)c2c(O)cc(OC)cc2OC)cc1` (stereo not drawn), for which the “hERG current change (%, negative = inhibition) at 10uM” value was -61.2%.

Consider `COc1ccc(CCN(Cc2cc3ccc(C)cc3n3nnnc23)C(C)=O)cc1OC`, for which the “hERG current change (%, negative = inhibition) at 10uM” value was -32.7%. On to `CC1CN(Cc2ccc(C#N)cc2Cl)CC(C)O1.Cl` (stereo not drawn), for which the “hERG current change (%, negative = inhibition) at 10uM” value is on record as 0.479%. With `COc1ccc(/C(N)=N/OC(=O)c2ccc(C)c([N+](=O)[O-])c2)cc1OC`, the “hERG current change (%, negative = inhibition) at 10uM” value was 10.1%. Take `O=C(CN1CCN(S(=O)(=O)c2ccc(Br)cc2)CC1)Nc1ccccc1C(=O)c1ccccc1`: the “hERG current change (%, negative = inhibition) at 10uM” value is listed as 1.26%.

Consider `COc1ccc(N2C(=O)CC(N3CCN(c4nc5ccccc5s4)CC3)C2=O)cc1` (stereo not drawn), for which the “hERG current change (%, negative = inhibition) at 10uM” value is recorded as -30.9%. Take `O=[N+]([O-])c1ccc(NCCCNS(=O)(=O)c2ccccc2)cc1`: the “hERG current change (%, negative = inhibition) at 10uM” value was -64.7%. In the case of `COc1ccc(NC(=S)N2CCC(NC(=O)c3cccc(F)c3)CC2)cc1`, the “hERG current change (%, negative = inhibition) at 10uM” value is recorded as -16.7%. In the case of `CCCCC(=O)Nc1cccc(NC(=S)NC(=O)C(C)C)c1`, the “hERG current change (%, negative = inhibition) at 10uM” value was 3.44%. In the case of `Clc1ccc(OCCCN2CCCCC2)c(Br)c1.O=C(O)C(=O)O`, the “hERG current change (%, negative = inhibition) at 10uM” value is on record as -70.7%. For the compound `O=C(N/N=C/c1cccs1)c1cncc(Br)c1`, the “hERG current change (%, negative = inhibition) at 10uM” value turned out to be -10.1%. As to `CCc1ccccc1N(CC(=O)NCc1ccco1)C(=O)CCC(=O)Nc1nccs1`, the “hERG current change (%, negative = inhibition) at 10uM” value is listed as 0.493%. For the compound `COc1ccc(-n2nc(C(=O)NCC(=O)NCCCN3CCN(C)CC3)c3ccccc3c2=O)cc1OC`, the “hERG current change (%, negative = inhibition) at 10uM” value was determined as 18.9%. The result for `C=CCOc1ccc(CNCCc2ccc(S(N)(=O)=O)cc2)cc1.Cl` reads -81.4%. Turning to `Cc1cc(NS(=O)(=O)c2ccc(NC(=O)N[C@H](C(=O)O)C(C)C)cc2)no1`, the “hERG current change (%, negative = inhibition) at 10uM” value is on record as 29.3%. As to `Cc1cc(C)c(NC(=O)C2CCCN2CCOC(=O)c2ccccc2)c(C)c1.Cl` (stereo not drawn), the “hERG current change (%, negative = inhibition) at 10uM” value was -26%. Take `CCOc1ccccc1/C=N/Nc1nc2c(N)ncnc2n1[C@H]1O[C@@H](CO)[C@H](O)[C@@H]1O`: the “hERG current change (%, negative = inhibition) at 10uM” value is listed as -9.61%. For `CCOC(=O)c1c(NC(=O)c2ccco2)sc2c1CCCCC2`, the “hERG current change (%, negative = inhibition) at 10uM” value came to 9.58%.

As to `Cc1ccc(S(=O)(=O)N[C@H](C(=O)N2CCC(C(=O)N[C@@H](CC(=O)O)C(=O)O)CC2)C(C)C)cc1`, the “hERG current change (%, negative = inhibition) at 10uM” value came out at 24.9%.

With `C=CCn1c(=O)c(C(=O)NCCN(CC)CC)c(O)c2ccccc21.Cl`, the “hERG current change (%, negative = inhibition) at 10uM” value is -19.2%. As to `O=C(NCc1ccccn1)C1CCC(=O)N(Cc2ccc(Cl)cc2)C1` (stereo not drawn), the “hERG current change (%, negative = inhibition) at 10uM” value was 18.7%.

For `COc1ccc2cc(C3=CC(=O)C[C@H](c4ccc5c(c4)OCO5)C3)ccc2c1`, the “hERG current change (%, negative = inhibition) at 10uM” value is on record as 17.3%. The same measure for `CN1CCN(c2ccccc2NC(=O)COc2ccccc2)CC1`: -48.4%; for `Cc1c(Cl)c([N+](=O)[O-])nn1CCCC(=O)Nc1cccc(O)c1`: -10.8%; for `Cc1cccc(C)c1NC(=S)N(CCc1ccncc1)C(C)C`: -1.45%. The same measure for `CCOc1ccccc1NC(=O)C(NCC1(N2CCCCC2)CCCCC1)c1ccccc1.O=C(O)C(=O)O` (stereo not drawn): -70.9%; for `CCOc1ccc(C(=O)NCC(=O)N2CCN(C/C=C/c3ccccc3)CC2)cc1OCC`: -41.7%; for `CC(=O)c1cccc(NC(=O)N2CC(C)OC(C)C2)c1` (stereo not drawn): 10.4%. As for `CN(C)c1nc(OCC(=O)NC(C)(C)C)nc(N(C)C)n1`, the “hERG current change (%, negative = inhibition) at 10uM” value is 8.21%.

`COc1cccc(-c2nn3c(-c4cccc(C)c4)nnc3s2)c1`: the “hERG current change (%, negative = inhibition) at 10uM” value is reported as 17.5%. `Cc1ccc(/C=N/NC(=O)CN2CCN(Cc3ccccc3)CC2)s1`: the “hERG current change (%, negative = inhibition) at 10uM” value was -55.8%. Take `COc1ccc(CN(C)C2CCN(C)CC2)cc1OC`: the “hERG current change (%, negative = inhibition) at 10uM” value is on record as 21.8%.

Take `CC(=O)n1nc(-c2cccnc2)nc1N`: the “hERG current change (%, negative = inhibition) at 10uM” value is reported as -7.75%.

`COc1ccccc1OCC(=O)Nc1ncc(C)s1`: the “hERG current change (%, negative = inhibition) at 10uM” value is -6.77%.

Regarding `COc1cccc(-c2nc3ccc(O)cc3c(=O)o2)c1`, the “hERG current change (%, negative = inhibition) at 10uM” value was found to be 1.21%. For the compound `CCCCn1nc(C(=O)N(CCOC)c2c(N)n(CCCC)c(=O)[nH]c2=O)c2ccccc2c1=O`, the “hERG current change (%, negative = inhibition) at 10uM” value is given as 6.16%.

On to `COc1ccc(CN(C)CC2CCCN(CCc3ccc(F)cc3)C2)c(OC)c1OC` (stereo not drawn), for which the “hERG current change (%, negative = inhibition) at 10uM” value was -74.8%. The same measure for `Cn1cnnc1Sc1ccc(C(=O)NCCC(c2ccccc2)c2ccccc2)cc1[N+](=O)[O-]`: -74.3%; for `CC(=O)N(CCCN1CCOCC1)Cc1ccncc1.Cl`: 16.4%; for `COc1ccc(C(=O)N2CCC(C(=O)NC3CC3)CC2)cc1`: 4.25%. For the compound `CC1CCCCN1S(=O)(=O)c1ccc(C(=O)N(CCCN(C)C)c2nc3ccc(Br)cc3s2)cc1.Cl` (stereo not drawn), the “hERG current change (%, negative = inhibition) at 10uM” value was -37%.

For the compound `CC(=O)Nc1ccc(NC(=O)C2CCCN(C(=O)c3ccc(Cl)cc3)C2)cc1` (stereo not drawn), the “hERG current change (%, negative = inhibition) at 10uM” value is reported as 6.47%.

These data come from PMC4336329 (PLoS ONE, 2015).
